NOMO-1 viab = STK33 inhibitor candidate reducing NOMO-1 cell viability; inhibition, % (no concentration beside the values); 37,000 tested, 7.5% active; NOMO-1 AML viability, CellTiter-Glo luminescence, 72 h; AID 2330; in the data active = inhibition above about 80%; inconclusive = no clear call, values can overlap the other calls
Shh pathway inh = blocks Sonic Hedgehog signaling; Shh-LIGHT2 Gli-luciferase reporter, 30 h; inhibition, % (test concentration not listed); 22,000 tested, 2.1% active;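 active = mean inhibition across valid replicates above about 65%, limit read from the data; inconclusive = mean under the limit, yet half or more replicates past it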;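 also: pathway switched on by Shh-conditioned medium diluted 1 in 25 in low serum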
MITF inh = blocks MITF activity; inhibition, % (test concentration not listed); TRPM1 promoter luciferase, luminescence, 24 h; AID 2240; 37,000 tested, 0.28% active; in the data active = inhibition above about 85%; inconclusive = no clear call, values can overlap the other calls; inactive = below about 68%;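 also: human melanocyte line stably carrying TRPM1 promoter luciferase reporter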
Large screens that a line does not name were inactive. An excerpt weighted towards active compounds, which were near 7.8% of everything screened.

C[C@H](CO)N1C[C@H](C)[C@@H](CN(C)Cc2ccc3c(c2)OCO3)Oc2ccc(NC(=O)Nc3ccccc3)cc2C1=O	none (no result: Shh pathway inh)
C[C@H]1CN([C@@H](C)CO)C(=O)Cc2cc(NS(=O)(=O)c3cccs3)ccc2O[C@H]1CN(C)C(=O)Nc1ccc2c(c1)OCO2	none (no result: Shh pathway inh)
Cc1coc2c1C(=O)C(=O)c1c-2ccc2c1CCCC2(C)C	NOMO-1 viab 109
COc1ccc(S(=O)(=O)N(C)C[C@@H]2Oc3c(NS(C)(=O)=O)cccc3C(=O)N([C@H](C)CO)C[C@@H]2C)cc1	none
O=C(NC1CCCC1)c1c(NC(=O)c2cc(-c3cccnc3)nc3ccccc23)sc2c1CCCC2	none (no result: Shh pathway inh)
Cc1ccc(S(=O)(=O)Nc2ccc3c(c2)CC(=O)N([C@H](C)CO)C[C@@H](C)[C@H](CN(C)Cc2ccc(Oc4ccccc4)cc2)O3)cc1	NOMO-1 viab inconclusive
COc1ccc(OC)c(S(=O)(=O)Nc2cc3c(C(C)=O)c(C)oc3c3ccccc23)c1	none (no result: Shh pathway inh)
Clc1ccc(CO/N=C(\Cn2ccnc2)c2ccc(Cl)cc2Cl)c(Cl)c1	NOMO-1 viab 110, Shh pathway inh 104, MITF inh 93
C[C@H](CO)N1C[C@H](C)[C@@H](CN(C)S(=O)(=O)c2ccc(F)cc2)Oc2c(NC(=O)C3CCOCC3)cccc2C1=O	none
Cc1coc(C)c1C(=O)CC1(O)C(=O)N(CCCC#N)c2ccccc21 (configuration not stated)	none (no result: Shh pathway inh)
C[C@H]1CN([C@@H](C)CO)C(=O)c2cc(NC(=O)Cc3cn(C)c4ccccc34)ccc2O[C@H]1CN(C)Cc1ccncc1	none
Cc1cc(C(=O)Nc2cccc3c2O[C@@H](CN(C)Cc2ccccc2)[C@@H](C)CN([C@H](C)CO)C3=O)n(C)n1	none
C=CCn1c(C(C)Oc2ccc(Cl)cc2Cl)n[nH]c1=S (configuration not stated)	none
CC(C)NC(=O)Nc1ccc2c(c1)CC(=O)N([C@@H](C)CO)C[C@@H](C)[C@@H](CN(C)S(=O)(=O)c1ccc(Cl)cc1)O2	none
COc1cccc2sc(NC(=O)c3ccc(S(=O)(=O)N(C)C)cc3)nc12	none
CC(C)NC(=O)N(C)C[C@@H]1Oc2c(NC(=O)c3cnccn3)cccc2C(=O)N([C@H](C)CO)C[C@H]1C	none
C[C@@H]1CCCCO[C@H](CN(C)C(=O)Cc2ccccc2)[C@@H](C)CN([C@H](C)CO)C(=O)c2cc(NC(=O)Cc3ccccc3)ccc2O1	none
C[C@@H]1CN([C@@H](C)CO)C(=O)c2cc(NC(=O)Nc3ccccc3)ccc2O[C@H]1CN(C)Cc1ccc(-c2ccccc2)cc1	NOMO-1 viab 112
C[C@@H]1CN([C@H](C)CO)C(=O)c2cccc(NC(=O)c3cnccn3)c2O[C@H]1CN(C)CC1CC1	none
Cc1ccc(S(=O)(=O)Nc2ccc3c(c2)CC(=O)N([C@H](C)CO)C[C@@H](C)[C@@H](CN(C)Cc2ccc(Oc4ccccc4)cc2)O3)cc1	NOMO-1 viab 115
COc1cccc2cc(C(=O)CC3(O)C(=O)N(Cc4ccccc4)c4ccc(Br)cc43)c(=O)oc12 (configuration not stated)	NOMO-1 viab 127 (no result: Shh pathway inh)
Cc1cc(C(=O)Nc2cccc3c2O[C@H](CN(C)Cc2ccc(C(=O)Nc4ccccc4N)cc2)[C@H](C)CN([C@H](C)CO)C3=O)n(C)n1	NOMO-1 viab 126.7 (no result: Shh pathway inh)
CC(C)C(=O)Nc1cccc(-c2nc3ccccc3c(=O)o2)c1	none
C[C@]12CCC3c4ccc(O)cc4CC[C@H]3C1CC[C@H]2O (some centres not stated)	NOMO-1 viab 96
CCOC(=O)CSc1nc(Nc2ccccc2)c2cnc(N3CCOCC3)nc2n1	NOMO-1 viab 112
Cc1cc(C(=O)Nc2cccc3c2O[C@@H](CN(C)Cc2ccc(C(=O)Nc4ccccc4N)cc2)[C@H](C)CN([C@H](C)CO)C3=O)n(C)n1	none (no result: Shh pathway inh)
C[C@@H]1CN([C@@H](C)CO)C(=O)Cc2cc(NS(=O)(=O)c3ccc(F)cc3)ccc2O[C@@H]1CN(C)Cc1ccccc1	none
C[C@H](CO)N1C[C@H](C)[C@H](CN(C)C(=O)Nc2ccc(C(F)(F)F)cc2)Oc2c(NC(=O)c3nc4ccccc4s3)cccc2C1=O	NOMO-1 viab 103.6, Shh pathway inh inconclusive
C[C@@H]1CN([C@@H](C)CO)C(=O)Cc2cc(NC(=O)Cc3ccccc3)ccc2O[C@@H]1CN(C)Cc1ccc(-c2ccccc2)cc1	NOMO-1 viab inconclusive
C/C=C(/C)C(=O)O[C@H]1[C@H](OC(=O)/C(C)=C\C)[C@]2(CO)[C@H](O)C[C@]3(C)C(=CCC4[C@@]5(C)CC[C@H](OC6OC(C(=O)O)C(O)C(OC7OC(C)C(O)C(OC8OC(CO)C(O)C(O)C8O)C7O)C6O)C(C)(C)C5CC[C@]43C)[C@@H]2CC1(C)C (some centres not stated)	NOMO-1 viab 122, Shh pathway inh 99, MITF inh 102
COc1cc(OC)cc(-c2nnc(SCC(=O)Nc3sc4c(c3C#N)CCC(C(C)(C)C)C4)o2)c1 (configuration not stated)	none (no result: Shh pathway inh)
C[C@@H]1CN([C@H](C)CO)C(=O)c2cccc(NC(=O)NC3CCCCC3)c2O[C@@H]1CN(C)S(=O)(=O)c1ccc(F)cc1	none
C[C@@H]1CN([C@H](C)CO)C(=O)c2cccc(NS(=O)(=O)c3cccs3)c2O[C@@H]1CN(C)Cc1ccccc1	none
COc1ccc(-[n+]2cc(=O)o[nH]2)cc1	none
CC1=C(C#N)C(C(F)(F)F)(C(F)(F)F)N=C(C2CCCCC2)N1	NOMO-1 viab 141, Shh pathway inh 105
COc1ccc(C(=O)CC2(O)C(=O)N(Cc3ccc(C)cc3)c3ccc(Cl)cc32)cc1[N+](=O)[O-] (configuration not stated)	NOMO-1 viab 124 (no result: Shh pathway inh)
CC1(C)C=CC(=O)[C@@]2(C)C1CC(=O)[C@]1(C)C2CC[C@@]2(C)[C@H](c3ccoc3)OC(=O)C3OC321 (some centres not stated)	none
O=c1cc(O)c2sc3nc(-c4ccccc4)ccc3c2[nH]1	none
Cc1ccc(S(=O)(=O)N(C)C[C@@H]2Oc3ccc(NC(=O)Nc4ccccc4)cc3CC(=O)N([C@@H](C)CO)C[C@@H]2C)cc1	NOMO-1 viab 124
O=C(COc1ccc(Cl)cc1CO)Nc1ccc(F)cc1	none (no result: Shh pathway inh)
C[C@@H]1CN([C@@H](C)CO)C(=O)Cc2cc(NC(=O)Cc3cn(C)c4ccccc34)ccc2O[C@@H]1CN(C)Cc1ccc(Cl)c(Cl)c1	NOMO-1 viab 107.3
C=C1C(=O)O[C@H]2C1[C@H](OC(=O)/C(C)=C/CO)C/C(C)=C\CC[C@@]1(C)OC21 (some centres not stated)	NOMO-1 viab 122
C[C@@H]1CN([C@H](C)CO)C(=O)c2cc(NC(=O)Nc3ccc(C(F)(F)F)cc3)ccc2O[C@@H]1CN(C)Cc1ccc(Cl)c(Cl)c1	NOMO-1 viab 113.6
N#Cc1c(C(F)(F)F)cc(-c2cccs2)nc1S/C=C/C(=O)c1ccccc1	NOMO-1 viab 115.9
C[C@@H]1CN([C@@H](C)CO)C(=O)c2cc(NC(=O)Nc3ccccc3)ccc2O[C@@H]1CN(C)Cc1ccc(Oc2ccccc2)cc1	NOMO-1 viab 117 (no result: Shh pathway inh)
c1nc(NCC2CCCO2)c2sc3nc(N4CCCCC4)c4c(c3c2n1)CCCC4 (configuration not stated)	none (no result: Shh pathway inh)
C[C@@H]1CN([C@@H](C)CO)C(=O)c2cc(NS(=O)(=O)c3cccs3)ccc2O[C@@H]1CN(C)Cc1ccccc1	none
Cc1nnc(SCC(=O)Nc2cccc(C(F)(F)F)c2)s1	none (no result: Shh pathway inh)
C[C@@H]1CN([C@H](C)CO)C(=O)Cc2cc(NC(=O)Cc3cn(C)c4ccccc34)ccc2O[C@H]1CN(C)Cc1ccc(Cl)c(Cl)c1	NOMO-1 viab 114.9
C[C@H](CO)N1C[C@H](C)[C@H](CN(C)Cc2ccc(Oc3ccccc3)cc2)Oc2ccc(NS(=O)(=O)c3cccs3)cc2CC1=O	none
